Pf Dd2 inh: blocks in vitro growth of P. falciparum Dd2; AID 1347417; P. falciparum Dd2 growth, SYBR Green, 72 h; hit rate 4.3% among 120,000; Potency, µM (series often up to 28.9 µM), without a hit: top-dose activity, negative = inhibition, most hits filed as inhibitors; active = well fitted inhibition curve with a large enough effect;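 note: plate controls were DMSO vehicle for no effect and reference drug for full effect; nearly all actives have a fitted effect of over 65% in size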
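Infected erythrocytes (Dd2, 0.3% parasitemia, 2.5% hematocrit final) are added to compound in RPMI-1640/Albumax II medium, grown 72 h at 37C in low oxygen, then lysed with saponin/Triton-X containing SYBR Green and read by fluorescence.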
* = called active by the depositor; i = inactive; [ ] = another dose, or the depositor's remark. The full list was thinned out, with hits kept by preference. Potency is the fitted concentration of half-maximal effect.

SMILES | Pf Dd2 inh
CN1Cc2nc(Nc3ccc(C(F)(F)F)cc3)ccc2OCC1=O | i
COc1cccc(-c2n[nH]c3c2CC(=O)N(Cc2ccccn2)C3)c1 | 16.9%[44.1 µM]
N#Cc1ccc(C(=O)Nc2ccc([C@@H](O)[C@H]3COCC(=O)N3Cc3ccc(F)cc3)cc2)cc1 | 10µM*
Cc1ccc(C)c(N2CCN(CCCNc3ncnc4onc(-c5ccc(Cl)cc5)c34)CC2)c1 | -9.0%
Cc1ccc2oc3c(c(=O)c2c1)C(c1ccc(O)cc1)N(CCCN(C)C)C3=O (centres undefined) | 27.0%
COc1ccc(C(CC(=O)N2CCCC2)c2c[nH]c3ccccc23)cc1 (centres undefined) | -7.2%
COC(=O)CN1C(=O)[C@@H]2C[C@@H](O)CN2C2(CN(Cc3cccs3)C2)C1=O | -14.3%[44.1 µM]
COc1cc(OC)cc(-c2nc3nc(C)c(CCC(=O)NCCC(C)C)c(C)n3n2)c1 | 43.1%
CN(C)c1nc2c(c(=O)[nH]1)CCN(Cc1cccc(F)c1F)CC2 | i[5.79 µM]
COc1ccc(/C=C/C(=O)Nc2nc3n(n2)C(c2ccc(F)cc2)C=C(c2ccccc2)N3)cc1 (centres undefined) | 8.91µM*
CCOC(=O)CCNC(=O)N1CCC[C@H](n2c(=O)n(CC3CC3)c3cccnc32)C1 | -15.2%
Cc1ccc(-c2nn3c(=O)cc(CN4CCN(C(=O)COc5ccc(C)c(C)c5)CC4)nc3s2)cc1 | -5.7%
CCN(CC)c1ccc2cc(-c3nnc(-c4cccc(Cl)c4)o3)c(=O)oc2c1 | -2.1%
COc1ccc(C(=O)N2CCCC3(C2)C(=NC2CCCC2)NC(=O)N3c2cccc(OC)c2)cc1 (centres undefined) | 8.3%
CCc1nc(CCNC(=O)CC2COCCN2S(=O)(=O)C2CC2)no1 (centres undefined) | 2.2%
CC1=C[C@@H](CN2CCCCC2)[C@H](C(C)C)C[C@H]1Cc1nnc(-c2cncn2C)o1 | 7.94µM*
COC(=O)c1ccc(Cl)cc1NC(=O)N(Cc1ccc(C)o1)C1CCN(C(C)=O)CC1 | -21.4%
COC(=O)[C@H](CC1CCCCC1)NC(=O)[C@@H]1CN(C(=O)c2cccnc2)CCN1S(C)(=O)=O | -7.3%
CCS(=O)(=O)N1CCC(Nc2cccnc2)C1 (centres undefined) | 17.1%[5.79 µM]
Cc1cccc(NC(=O)N2CCC(CCNC(=O)Cc3ccccc3F)CC2)c1 | -13.7%
Cc1ccc(Cl)cc1N1CCN(C(=O)c2cc3ccc4cccnc4c3[nH]2)CC1 | -2.1%
O=C(Nc1ccc(F)cc1F)N1CCC(OC2CCN(Cc3ccccc3)CC2)CC1 | i
O=C(CCC1N=C2c3ccccc3N=C(SCc3cccc(Cl)c3)N2C1=O)NCCc1ccccc1 (centres undefined) | 38.0%
CC(=O)N1CCC2(CC1)C(=O)NN=C2c1ccccn1 | 21.5%[44.1 µM]
CCc1ccc(Nc2ncnc3sc4c(c23)CCCC4)cc1 | i
SMILES | Pf Dd2 inh
Cc1ccc(CNC(=O)c2c[nH]c3ccc(S(=O)(=O)N4CCOCC4)cc3c2=O)cc1 | -21.7%
C=CCCC(CN1CCCC1)Oc1ccc(-c2ccccc2)nn1 (centres undefined) | 11.2µM*
COc1cccc(C(=O)N2CCC(n3cc(-c4nc(-c5ccccc5)no4)nn3)CC2)c1 | -6.9%
CN(C)c1nc2c(c(=O)[nH]1)CCN(Cc1ccc(Br)cc1)CC2 | 2µM*
CNCc1cccn1C | -1.4%[44.1 µM]
N#Cc1ccc(C(=O)N2CCCCCCNC(=O)[C@@H]3C[C@@H](c4nc(Cc5ccccc5)no4)C[C@@H]32)cc1 | 11.2µM*
c1ccc([C@@H]2CN(Cc3cccnc3)C[C@H]2COc2ccncc2)nc1 | -6.2%
CCC1(N2CCN(C(=O)Nc3cc(Cl)ccc3OC)CC2)CCN(C(=O)NC)C1 (centres undefined) | -13.3%
COc1cccc(CNC(=O)C(=O)Nc2ccc3nc4n(c(=O)c3c2)CCCCC4)c1 | -9.1%
COc1ccc(-c2cc(-c3ccccc3)nc(SCC(=O)Nc3ccccc3F)c2C#N)cc1 | 21.7%
CS(=O)(=O)N1CCCN(Cc2ccc(C#N)cc2)CCNC(=O)CC1c1ccccc1 (centres undefined) | -18.0%
OCc1cccc(-c2ccc3ncc(Nc4ccccc4F)n3n2)c1 | -5.8%[44.1 µM]
COc1ccc(-c2nccn3cc(C(=O)O)nc23)cc1 | 26.3%
Cc1ccc(C(=O)N2CCC(OC3CCN(Cc4ccccc4)CC3)CC2)cc1 | 8.91µM*
CN1CC(=O)N(C2CCCC2)Cc2c(NC3CC3)ncnc21 | -7.5%
O=S(=O)(c1ccccc1)N1CCCC(c2nc(CCOc3ccc(F)cc3)no2)C1 (centres undefined) | i
Cc1ncoc1C(=O)N1CCCC1C(=O)Nc1cccc(-c2ccc(F)cc2)c1 (centres undefined) | -11.8%
Cc1cnc(C(=O)NCCc2ncc(C)n2C2CC2)cn1 | i
O=C1CC2(CCN(Cc3ccc(C(F)(F)F)cc3)CC2)Oc2cc(Cl)ccc21 | i
O=C(NCC1CN(C(=O)Cc2ccc3c(c2)OCO3)CC12CN(c1ccccc1)C2)c1ccccc1 (centres undefined) | i
Cc1ccc(C)c(NC(=O)N2CC=C(c3c[nH]c4ccccc34)CC2)c1 | 3.98µM*
CCOC(=O)CCNC(=O)N1CCC(N2C(=O)C3(CCCC3)C2c2scnc2C)CC1 (centres undefined) | -12.0%
Cc1ccc(O)c(C(CC(=O)NCC2(c3ccccc3)CCCC2)c2ccccc2)c1 (centres undefined) | 10µM*
